The full list was thinned out, with hits kept by preference.
fixLJ activator: increases Burkholderia fixLJ two-component signaling | AID 1918990 | B. multivorans fixK-promoter GFP reporter, 18 h; hits give high values | hit rate 0.3% among 29,000 | z-score (no concentration beside the values);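 active = replicate mean overnight rise in green fluorescent reporter signal, 3 or more SD over negative controls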
Active calls of the source: *.

SMILES	fixLJ activator
COc1ccccc1NC(=O)c1cc2c(C)nn(-c3ccccc3)c2s1	0.48
CC(C)c1ccc(/C=C(\C#N)c2nc(-c3cc4ccccc4oc3=O)cs2)cc1	1.03
Cc1ccc(-c2nn(-c3ccccc3)c3c2cnc2ccccc23)cc1C	-2.37
COc1ccc(NCc2nc3ccccc3n2CCOc2ccccc2C)cc1	1
Cc1ccc(NC(=O)Cc2coc3ccc(C(C)C)cc23)cc1Cl	-1.65
Cc1cc(C)cc(NC(=O)CSc2oc(-c3ccco3)nc2S(=O)(=O)c2ccccc2)c1	-1.47
O=C(O)c1ccc(NC(=O)c2cn(-c3ccccc3)nc2-c2ccc(Br)cc2)cc1	-0.52
O=C(Nc1ccccc1CN1CCOCC1)c1cc2sccc2[nH]1	-0.14
Cc1cc(S(=O)(=O)NCCc2noc(C3CCCC3)n2)c(Cl)cc1F	-0.98
O=C(Cn1ncc2c3ccccc3n(Cc3ccccc3)c2c1=O)NCCc1ccc(Cl)cc1	0.29
CCC(C)n1c(=N)c(S(=O)(=O)c2ccccc2)cc2c(=O)n3ccccc3nc21 (stereo not drawn)	-2.77
CCOc1cc(C(c2c(C)[nH]n(-c3ccccc3)c2=O)c2c(C)[nH]n(-c3ccccc3)c2=O)ccc1O	3.29*
CCC(COC)NC(=O)c1ccc(-c2ccc(C#N)cc2)cc1 (stereo not drawn)	-2.4
CNC(=O)CC1C(=O)NCCN1C(=O)c1ccc(-c2ccc(C)nc2N)cc1 (stereo not drawn)	0.29
Cc1nc(C(C)C)sc1C(=O)N1CC(O)C(Cc2ccccn2)C1 (stereo not drawn)	-0.51
COc1ccc(-c2cc(C(=O)Nc3ccc4c(c3)OCO4)no2)cc1	-2.85
O=C(Cn1ncc2c3ccccc3n(Cc3ccc(Cl)cc3)c2c1=O)NC1CCCCCC1	10.7*
COc1ccc(NC2=C(c3ccccc3)C(=O)c3ccccc32)cc1Cl	3.77*
C=CCC(CC=C)(CNC(=O)C(=O)Nc1cc(C)ccc1OC)c1ccc(OC)c(OC)c1	1.33
CC(=O)c1cccc(NC(=O)Cn2cnc3c2c(=O)n(C)c(=O)n3C)c1	-2.51
CN(Cc1nc(-c2ccccn2)no1)Cc1ncccc1C(=O)O	0.05
COc1ccc(NC(=O)c2cc(-c3ccc4c(c3)OCO4)on2)c(OC)c1	-0.07
COc1ccc2nc(NS(=O)(=O)c3ccc(C)cc3)c(Nc3cc(Cl)ccc3OC)nc2c1	-4.1
COc1ccc(C2=C(N3CCN(c4cc(Cl)ccc4C)CC3)c3ccccc3C2=O)cc1	-0.7
CC(C)c1ccc(/C=C(\C#N)c2nc(-c3ccc(O)cc3)cs2)cc1	8.4*
SMILES	fixLJ activator
COc1cc(C)c(C)cc1S(=O)(=O)NC(C)c1nc(C)cs1 (stereo not drawn)	-0.57
Brc1ccc(-n2nc(-c3ccccc3)c3cnc4cc5c(cc4c32)OCO5)cc1	1
COc1ccc(OCC2CCCN(C(=O)C3CCN(C(C)=O)CC3)C2)cc1 (stereo not drawn)	2.1
CN(c1ccc(C(=O)NCc2noc(-c3cccs3)n2)cc1)S(C)(=O)=O	-0.06
COCC(=O)N1CCc2[nH]cnc2C12CCN(C(=O)c1cncc(Cl)c1)CC2	-2
O=C(Cn1ncc2c3ccccc3n(Cc3ccc(Cl)cc3)c2c1=O)NCCC1=CCCCC1	6.41*
Cc1nnc(SCC(=O)N(C)CCOc2ccc(Cl)cc2C)o1	0.68
Cc1cccc(C)c1NC(=O)Cn1c(=O)n(Cc2ccc(C(=O)NCc3ccco3)cc2)c(=O)c2sccc21	-4.42
CCOc1ccc(OCC)c(S(=O)(=O)N2CCN(c3cccc(C)c3C)CC2)c1	3.43*
Cc1cc(C(=O)NC2CCCCNC2=O)c2ccc(C)c(C)c2n1 (stereo not drawn)	-0.55
Cc1ncn(CCNC(=O)C2CCCN2S(C)(=O)=O)c1C (stereo not drawn)	0.54
CNC(=O)C1CCC(CNC(=O)c2cc(O)ccc2C)CC1 (stereo not drawn)	-3.48
Cc1noc(C)c1CCC(=O)N1CCC2(CC1)OCCc1sc(C(=O)O)cc12	-1.04
CC(=O)c1ccc(N2CCN(C(=O)C3CCCN(S(=O)(=O)c4ccc(Br)s4)C3)CC2)cc1 (stereo not drawn)	-1.07
O=C1C(O)=C(O)C(=O)C(O)=C1O	7.43*
COc1ccc(-c2nn(-c3ccccc3)cc2C(=O)Nc2ccccc2OC)cc1	4.62*
COc1ccc(CNC(=O)c2ccc(CNS(=O)(=O)c3ccc(OC)cc3)cc2)cc1	0.21
N#Cc1ccc(CN2CCCn3nc(CCC(=O)NCCO)cc3C2)cc1	-1.32
COc1ccccc1-c1nc(S(=O)(=O)c2ccc(Cl)cc2)c(N2CCCCCC2)o1	-0.45
COc1ccccc1C(=O)Nc1ccc(OCc2cc(=O)n3cc(C)sc3n2)cc1	0.27
COc1ccc(Nc2c3c(nc4ccccc24)CCC3)cc1Cl	-3.55
COc1cccc(-c2nnc(-c3cc4cc(Cl)ccc4oc3=O)o2)c1	-0.27
O=C(Cc1ccccc1)Nc1c(C(=O)c2ccccc2)oc2ccccc12	3.1*
CC(c1cnn(C)c1)n1cnc(-c2ccccc2)c1-c1ncc[nH]1 (stereo not drawn)	-0.4
COc1ccccc1-n1cc(CNC(=O)c2ccnc(C(C)C)n2)cn1	0
SMILES	fixLJ activator
Cc1[nH]n(-c2ccccc2)c(=O)c1C(c1cc(Cl)ccc1O)c1c(C)[nH]n(-c2ccccc2)c1=O	-4.28
CCc1nnc(CN(C)C(=O)c2c(C)c(C)nc3ccc(C)cc23)o1	1.98
Cc1[nH]c2c(c1C(=O)NC(C)C1=CCCCC1)C(=O)CCC2 (stereo not drawn)	0.73
COC1CS(=O)(=O)CC1NC(=O)CCC(=O)c1ccccc1 (stereo not drawn)	-0.47
CCc1ccc(OCC(=O)Nc2c(C(=O)c3ccccc3)oc3ccccc23)cc1	-1.92
N#Cc1ccc(C(=O)N2CCN(CCc3ccccc3)C(=O)C2)cn1	-0.28
CCc1ccc2occ(CC(=O)Nc3nnc(SC)s3)c2c1	-0.26
CNC(=O)Cn1cc(NC(=O)c2cc(-c3cccnc3)nc3ccccc23)cn1	0.77
N#C/C(=C\c1ccc(-c2ccccc2C(=O)O)o1)c1nc2ccccc2[nH]1	-1.6
COc1ccc(NC(=O)CSc2oc(-c3ccco3)nc2S(=O)(=O)c2ccccc2)c(OC)c1	6.81*
COc1ccc(C)cc1S(=O)(=O)NC1COCC1Cc1ccncc1 (stereo not drawn)	0.47
Cn1c(=O)c2nc3ccc(NC(=O)C(F)(F)F)cc3nc2n(C)c1=O	13.8*
CC1CCC(NC(=O)Cn2ncc3c4ccccc4n(Cc4ccc(Cl)cc4)c3c2=O)CC1 (stereo not drawn)	2.94
OC1CCC(Nc2cc(-c3ccccc3)nc3ccnn23)CC1 (stereo not drawn)	-0.78
COc1cc(NC(=O)c2cc(-c3ccc4c(c3)OCO4)on2)cc(OC)c1OC	3.73*
Cc1nc(C(N)C(C)C)n(CC(=O)NCCc2noc(-c3ccccc3)n2)n1 (stereo not drawn)	0.32
N#C/C(=C\c1ccc(Cl)cc1)c1nc2ccccc2[nH]1	0.71
Fc1ccc(NCc2nc3ccccc3n2CCOc2ccccc2Cl)cc1	3.32*
CSCC(NC(=O)CCN1CCCCCC1=O)C(=O)O (stereo not drawn)	-1.24
COc1ccc(C2=C(N3CCN(c4cc(C)ccc4C)CC3)c3ccccc3C2=O)cc1	-0.78
COC(=O)c1ccc(NC(=O)CN(CCc2ccccc2)S(=O)(=O)c2ccc(OC)cc2)cc1	3
COCc1noc(CNC(=O)c2ccc(N(C)S(C)(=O)=O)cc2)n1	3.01*
CC(=O)N1CCC(n2nccc2NC(=O)CCOc2ccccc2)CC1	-2.81
Cc1cc(NC(=O)C2CCCN(S(=O)(=O)c3ccc(Br)s3)C2)ccc1Br (stereo not drawn)	-1.05
Cc1cn2c(=O)cc(COc3ccc(NC(=O)c4ccccc4C)cc3)nc2s1	3.44*
CCC(C)n1c(=N)c(S(=O)(=O)c2ccc(C)cc2)cc2c(=O)n3cc(C)ccc3nc21 (stereo not drawn)	5.73*
